Results taken from PubChem BioAssay AID1159580 (chemical genetic matrix, 2015).
Where “and” joins values, the source holds several entries; their conditions need not be identical. Equal entries are not always repeated. Screen size: about 5,500 compounds; about 2,000 (36%) were called active. About 18% were inconclusive and are not listed. Cut-off read from the data, not from the text of the source: active = normalized growth mostly below about 0.91 (no sharp cut-off); inconclusive = no clear call, values can overlap the other calls; inactive = mostly above about 0.92. The list shows a part of the results.

Assay: chemical genetic growth profiling, strain panel (AID 1159580);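 note: tested at 20 µM; growth read once vehicle control cultures reached saturation at 30 °C; 1 = growth at the plate median or of vehicle wells; lower values mean less growth of the strain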
Settings: S. cerevisiae deletion strains, growth OD

Measured: normalized growth

CC(=O)[C@H]1CCC2C3C[C@H](C)C4=CC(=O)CC[C@]4(C)C3[C@@H](O)C[C@@]21C (stereo partly drawn)
inactive: locus YAL021C, strain ccr4, stronger effect = lower value 0.988 | locus YAL026C, strain drs2, stronger effect = lower value 0.989 | locus YAL030W, strain snc1, stronger effect = lower value 0.986 | locus YBL061C, strain skt5, stronger effect = lower value 0.988 | locus YBR009C, strain hhf1, stronger effect = lower value 1 | locus YBR021W, strain FUR4, stronger effect = lower value 0.979 | locus YBR023C, strain chs3, stronger effect = lower value 0.983 | locus YBR171W, strain sec66, stronger effect = lower value 0.973 | locus YBR229C, strain ROT2, stronger effect = lower value 0.994 | locus YBR231C, strain swc5, stronger effect = lower value 0.994 | locus YBR279W, strain paf1, stronger effect = lower value 0.99 | locus YCL011C, strain gbp2, stronger effect = lower value 0.964 | locus YCL016C, strain dcc1, stronger effect = lower value 0.953 | locus YCL029C, strain bik1, stronger effect = lower value 0.983 | locus YCL061C, strain MRC1, stronger effect = lower value 0.989 | locus YCL069W, strain vba3, stronger effect = lower value 0.983 | locus YCR088W, strain abp1, stronger effect = lower value 0.98 | locus YDL005C, strain med2, stronger effect = lower value 0.984 | locus YDL035C, strain GPR1, stronger effect = lower value 1.02 | locus YDL040C, strain nat1, stronger effect = lower value 0.987 | locus YDL074C, strain BRE1, stronger effect = lower value 0.98 | locus YDL101C, strain DUN1, stronger effect = lower value 0.993 | locus YDL134C, strain PPH21, stronger effect = lower value 1.01 | locus YDL185W, strain tfp1, stronger effect = lower value 0.965 | locus YDL192W, strain arf1, stronger effect = lower value 0.981 | locus YDR001C, strain nth1, stronger effect = lower value 0.977 | locus YDR069C, strain doa4, stronger effect = lower value 1.02 | locus YDR101C, strain arx1, stronger effect = lower value 0.989 | locus YDR137W, strain rgp1, stronger effect = lower value 0.921 | locus YDR159W, strain sac3, stronger effect = lower value 1.01 | locus YDR162C, strain NBP2, stronger effect = lower value 0.99 | locus YDR195W, strain ref2 0.997 | locus YDR297W, strain sur2, stronger effect = lower value 0.985 | locus YDR318W, strain mcm21, stronger effect = lower value 0.988 | locus YDR334W, strain swr1, stronger effect = lower value 0.963 | locus YDR335W, strain msn5, stronger effect = lower value 0.984 | locus YDR388W, stronger effect = lower value 0.986 | locus YDR392W, strain spt3, stronger effect = lower value 0.897 | locus YDR502C, strain sam2, stronger effect = lower value 0.978 | locus YEL003W, strain gim4, stronger effect = lower value 1 | locus YEL037C, strain rad23, stronger effect = lower value 0.975 | locus YEL061C, strain CIN8 (second series), stronger effect = lower value 0.977 | locus YEL061C, strain CIN8, stronger effect = lower value 0.99 | locus YER015W, strain faa2, stronger effect = lower value 0.992 | locus YER016W, strain bim1, stronger effect = lower value 0.996 | locus YER110C, stronger effect = lower value 0.969 | locus YER111C, strain swi4, stronger effect = lower value 0.982 | locus YER155C, strain BEM2 (second series), stronger effect = lower value 1 | locus YER155C, strain BEM2, stronger effect = lower value 0.991 | locus YER167W, strain BCK2, stronger effect = lower value 0.986 | locus YFR010W, strain ubp6, stronger effect = lower value 0.986 | locus YGL078C, strain dbp3, stronger effect = lower value 0.991 | locus YGL086W, strain mad1, stronger effect = lower value 1.01 | locus YGL167C, strain pmr1, stronger effect = lower value 0.971 | locus YGL173C, strain kem1, stronger effect = lower value 0.995 | locus YGL227W, strain vid30, stronger effect = lower value 0.978 | locus YGL240W, strain doc1, stronger effect = lower value 1.02 | locus YGL248W, strain PDE1, stronger effect = lower value 0.984 | locus YGL253W, strain hxk2, stronger effect = lower value 0.976 | locus YGR135W, strain pre9, stronger effect = lower value 0.939 | locus YGR252W, strain gcn5, stronger effect = lower value 1.06 | locus YHR013C, strain ard1, stronger effect = lower value 0.945 | locus YHR027C, strain rpn1, stronger effect = lower value 0.98 | locus YHR030C, strain SLT2, stronger effect = lower value 0.996 and 0.986 | locus YHR079C, strain IRE1 (second series), stronger effect = lower value 0.98 | locus YHR079C, strain IRE1, stronger effect = lower value 0.966 | locus YHR094C, strain hxt1, stronger effect = lower value 0.984 | locus YHR129C, strain ARP1, stronger effect = lower value 0.995 | locus YHR142W, strain chs7, stronger effect = lower value 0.95 | locus YHR200W, strain rpn10, stronger effect = lower value 0.981 | locus YIL066C, strain RNR3, stronger effect = lower value 0.993 | locus YIL073C, strain SPO22, stronger effect = lower value 0.899 | locus YIL125W, strain kgd1, stronger effect = lower value 0.996 | locus YIR030C, strain dcg1, stronger effect = lower value 0.975 | locus YJL092W, strain hpr5, stronger effect = lower value 0.977 | locus YJL095W, strain BCK1 (second series), stronger effect = lower value 0.982 | locus YJL095W, strain BCK1, stronger effect = lower value 0.969 and 0.976 | locus YJL115W, strain asf1, stronger effect = lower value 0.973 | locus YJL129C, strain trk1, stronger effect = lower value 0.959 | locus YJL134W, strain LCB3, stronger effect = lower value 0.99 | locus YJL154C, strain vps35, stronger effect = lower value 0.972 | locus YJL164C, strain tpk1, stronger effect = lower value 0.997 | locus YJL166W, strain qcr8, stronger effect = lower value 0.979 | locus YJL168C, strain set2, stronger effect = lower value 0.994 | locus YJL187C, strain SWE1 (second series), stronger effect = lower value 0.993 | locus YJL187C, strain SWE1, stronger effect = lower value 0.985 | locus YJR043C, strain POL32, stronger effect = lower value 1.03 | locus YJR066W, strain TOR1, stronger effect = lower value 0.925
